This passage reports composite z-score and z-score results from PubChem BioAssay.

Active and inactive are the calls of the source. Unless noted, no rule for the calls is given here.

For test [1], the system named is XIP peptide (Xip251-270) binding. The experiment in a line: small-molecule binders of XIP peptide, primary screen, biochemical, small-molecule microarray, fluorescence 635/667 nm, 0.1 µg/mL protein (AID 1182). Particulars: fluorescent protein binding, 635 nm, higher = more signal, called active from +8 up or from −8 down.
Test [2] deals with XIP peptide (Xip251-270). In words: small-molecule binders of XIP peptide, primary screen, biochemical, small-molecule microarray, fluorescence 635/667 nm, 0.5 µg/mL protein (AID 1183). The conditions noted are these: small-molecule microarray binding, fluorescence 635 nm; higher = more signal.
Test [3] in a line: Plasmodium falciparum growth inhibition, primary screen, strain 3D7, DAPI fluorescence, 100 nL (AID 1184).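 Also: parasites grown inside human red blood cells in medium with human serum.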 The conditions noted are these: P. falciparum 3D7 growth, 3 d, higher = more signal.
The target of test [4] is Homeobox protein Hox-A13 (Mus musculus) (UniProt Q62424). The experiment in a line: inhibitors of HoxA13-DNA binding, primary screen, biochemical, fluorescence polarization, labeled oligonucleotide (AID 1185). The conditions noted are these: 15 min, higher = more signal, called active from +8 up or from −8 down. Background: In fluorescence polarisation assays a small probe gives low polarisation when free and higher when bound to something large.

Test [5] can be described thus: inhibitors of hydroxyurea-induced Chk1 phosphorylation, primary screen, imaging, HeLa, phospho-Chk1 antibody, percent positive cells (AID 1186). Particulars: hydroxyurea-induced phospho-Chk1 immunofluorescence imaging, higher = more signal.
The nature of test [6]: inhibitors of hydroxyurea-induced Chk1 phosphorylation, primary screen, imaging, HeLa, phospho-Chk1 nuclear intensity (AID 1187). Particulars: hydroxyurea-induced phospho-Chk1 immunofluorescence imaging, higher = more signal.

Sequence of Homeobox protein Hox-A13 (Mus musculus) (Q62424 whole entry, looked up): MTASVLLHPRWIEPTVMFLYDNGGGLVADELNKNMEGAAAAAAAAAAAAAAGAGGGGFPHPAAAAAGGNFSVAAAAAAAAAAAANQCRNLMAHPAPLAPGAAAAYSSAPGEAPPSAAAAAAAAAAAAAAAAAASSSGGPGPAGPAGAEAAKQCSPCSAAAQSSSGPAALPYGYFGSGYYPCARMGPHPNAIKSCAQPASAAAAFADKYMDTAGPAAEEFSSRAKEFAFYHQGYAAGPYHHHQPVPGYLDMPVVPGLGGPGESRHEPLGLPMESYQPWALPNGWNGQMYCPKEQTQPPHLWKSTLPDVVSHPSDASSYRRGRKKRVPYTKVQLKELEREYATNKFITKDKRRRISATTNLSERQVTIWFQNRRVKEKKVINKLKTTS

Regarding `CCCC1(C(=O)OC)C=C2C(=C(c3ccccc3)C(=O)C2C)CN1` (configuration not stated), the composite z-score in test [1] is 0.774 (inactive); in test [2] it was 0.871. Moreover, the z-score in test [3] is -0.105; in test [4], -8.64 (active); in test [5] it was -0.323 (inactive); in test [6] it was -0.277 (inactive).
Consider `Cc1ccc([C@H]2C(C(=O)O)=CCN2S(=O)(=O)c2ccc(C)cc2)cc1`, for which the results for the composite z-score in test [1] and in test [2] were -0.609 (inactive) and 0.66, respectively. The z-score was 0.546 in test [3], -2.98 (inactive) in test [4], 0.586 (inactive) in test [5] and -0.222 (inactive) in test [6].
Regarding `O=C1C2C=CC(C(O)c3ccc(-c4ccccc4)s3)N(Nc3ccccc3)C2C(=O)N1c1ccccc1` (configuration not stated), the results for the composite z-score in test [1] and in test [2] were 0.57 (inactive) and 0.769, respectively. Further, the z-score in test [3] is -0.657; in test [4] it was -1.07 (inactive); in test [5], 0.484 (inactive); in test [6], 0.251 (inactive).
Regarding `CO[C@H]1O[C@H](CO)[C@@H](OC(=O)Nc2ccccc2-c2ccccc2)[C@H](OC(=O)Nc2ccccc2-c2ccccc2)[C@@H]1OC(=O)Nc1ccccc1-c1ccccc1`, the composite z-score in test [1] is 0.979 (inactive); in test [2] it was 0.801. Also, the z-score in test [3] is -2.51; in test [4] it was -1.13 (inactive); in test [5] it was -0.0022 (inactive); in test [6], 0.119 (inactive).
`C=CC[C@]1(C(N)=O)N=C(c2ccc(OCCCO)cc2)O[C@H]1c1ccccc1`: the composite z-score in test [1] is 0.672 (inactive); in test [2], 0.787. Further, the z-score in test [3] is -1.09; in test [4], -6.17 (inactive); in test [5], 0.344 (inactive); in test [6], 0.327 (inactive).
On to `O=C1C[C@@](C(=O)NCc2ccccc2)(c2ccc([N+](=O)[O-])cc2)[C@@H](c2ccc(CO)cc2)N1CC12CC3CC(CC(C3)C1)C2`, for which the composite z-score was 1.9 (inactive) in test [1] and 0.733 in test [2]. Also, the z-score was -0.83 in test [3], -2.75 (inactive) in test [4], -0.714 (inactive) in test [5] and -0.762 (inactive) in test [6].
With `C=C(CCCC)/C(=C/C[C@@H](OC(C)=O)c1cccc(OCCO)c1)c1cnc2ccccc2c1`, the results for the composite z-score in test [1] and in test [2] were -0.276 (inactive) and 0.114, respectively. The z-score was -2.99 in test [3], -4.61 (inactive) in test [4], -0.24 (inactive) in test [5] and -0.359 (inactive) in test [6].
Turning to `C=CC[C@@]1(C(=O)N2CCCCC2)N=C(c2ccc(OCCCO)cc2)O[C@@H]1c1ccccc1CN=[N+]=[N-]`, the values for the composite z-score in test [1] and in test [2] were 0.274 (inactive) and 0.888, respectively. In addition, the z-score in test [3] is -2.21; in test [4], -0.0816 (inactive); in test [5], -0.514 (inactive); in test [6], -0.604 (inactive).
As to `COc1cc2c(cc1O)C(c1cccs1)N(Cc1cccc(OC(F)(F)F)c1)CC2` (configuration not stated), the values for the composite z-score in test [1] and in test [2] were 1.78 (inactive) and 0.775, respectively. Further, the z-score in test [3] is -1.9; in test [4], -2.17 (inactive); in test [5], -1.02 (inactive); in test [6], -2.12 (inactive).
For `CO[C@H]1O[C@H](CO)[C@@H](OC(=O)Nc2ccccc2)[C@@H]2OC(=O)[C@@H](Cc3ccc4ccccc4c3)C/C=C/C[C@H](Cc3ccc4ccccc4c3)C(=O)O[C@@H]12`, the composite z-score in test [1] was 1.97 (inactive); in test [2] it was 0.748. Moreover, the z-score in test [3] was -0.492; in test [4], -3.03 (inactive); in test [5] it was -0.956 (inactive); in test [6] it was -0.96 (inactive).
For `C=C(/C(=C/C[C@H](OC(C)=O)c1ccc(OCCO)cc1)c1cc(C(=O)OC)ccc1OC)C(C)C`, the results for the composite z-score in test [1] and in test [2] were 0.537 (inactive) and 0.808, respectively. In addition, the z-score in test [3] is -2.9; in test [4], -3.69 (inactive); in test [5], 0.418 (inactive); in test [6], 1.29 (inactive).
As for `CCCCN1CC=CC23O[C@@H]4/C=C\CCCOC(=O)C4[C@H]2C(=O)N(CCCCCO)[C@@H]3C1=O` (some centres not stated), the composite z-score is -0.359 (inactive) in test [1] and 0.41 in test [2]. The z-score is 1.34 in test [3], -4.13 (inactive) in test [4], 1.19 (inactive) in test [5] and 0.831 (inactive) in test [6].
On to `COCCOC(=O)N1C(=O)[C@@]2(c3ccccc31)[C@H](C(=O)N1CCc3cc(OC)c(OC)cc3C1)[C@H]1C(=O)O[C@H](c3ccccc3)[C@H](c3ccccc3)N1[C@@H]2c1ccc(O)cc1`, for which the values for the composite z-score in test [1] and in test [2] were 1.58 (inactive) and 0.807, respectively. Also, the z-score in test [3] was -0.45; in test [4], -1.34 (inactive); in test [5], -0.437 (inactive); in test [6], -0.469 (inactive).
For `CCCNC(=O)[C@@]1(Sc2ccc(C)cc2)CC(=O)N(Cc2ccccc2C(F)(F)F)[C@@H]1c1ccc(CO)cc1I`, the composite z-score in test [1] was -0.163 (inactive); in test [2] it was 0.704. Moreover, the z-score was -1.69 in test [3], -1.3 (inactive) in test [4], -0.104 (inactive) in test [5] and 0.0829 (inactive) in test [6].
In the case of `O=C1OCCC=C[C@H]2OC34C=CCN(CCN5CCOCC5)C(=O)[C@H]3N(CCCCCO)C(=O)[C@@H]4C12` (some centres not stated), the values for the composite z-score in test [1] and in test [2] were 0.272 (inactive) and 0.348, respectively. Further, the z-score is 0.124 in test [3], -5.57 (inactive) in test [4], 0.139 (inactive) in test [5] and 0.357 (inactive) in test [6].
For `[N-]=[N+]=Nc1ccccc1C[C@@]1(C(=O)N2CCCCC2)N=C(c2ccc(OCCCO)cc2)O[C@@H]1c1ccccc1`, the results for the composite z-score in test [1] and in test [2] were -0.0034 (inactive) and 0.727, respectively. The z-score in test [3] was -2.19; in test [4], -5.04 (inactive); in test [5], -0.878 (inactive); in test [6], -0.654 (inactive).
For `[N-]=[N+]=Nc1ccccc1C[C@]1(C(=O)NCC(O)CO)N=C(c2ccc(OCCCO)cc2)O[C@H]1c1ccccc1` (some centres not stated), the composite z-score in test [1] was 0.474 (inactive); in test [2], 0.511. Also, the z-score in test [3] was -1.9; in test [4], -5.96 (inactive); in test [5], 0.178 (inactive); in test [6] it was -0.365 (inactive).
Take `NCCCCCCNC(=O)[C@H]1C[C@H]2C(=O)N[C@@H](Cc3ccccc3)C(=O)N2[C@H]1c1cccc(OCCO)c1`: the composite z-score was 1.16 (inactive) in test [1] and 0.834 in test [2]. For the same molecule, the z-score in test [3] was -0.516; in test [4] it was -3.36 (inactive); in test [5], -0.182 (inactive); in test [6] it was -0.25 (inactive).
For `C[N+](C)(C)CCCC[C@@H]1NC(=O)[C@@H]2C[C@H](C(=O)NCCCCCCNC(=O)CS)[C@H](c3ccc(O)cc3)N2C1=O`, the composite z-score in test [1] was 0.307 (inactive); in test [2] it was 0.496. The z-score in test [3] is 0.504; in test [4], -1.32 (inactive); in test [5], 0.146 (inactive); in test [6], 0.32 (inactive).
On to `CC(C)Cc1ccc(CN2CC[C@@H](N)C2)cc1`, for which the composite z-score in test [1] is 0.773 (inactive); in test [2], -0.0255. In addition, the z-score in test [3] is -0.423; in test [4], -0.811 (inactive); in test [5], -0.939 (inactive); in test [6], -0.735 (inactive).
With `C=C[C@H](C)[C@@H](OC(=O)Nc1ccc(SC)cc1)c1ccc(O)c2ccccc12`, the composite z-score in test [1] is 0.68 (inactive); in test [2], 0.248. Besides, the z-score in test [3] was -0.127; in test [4] it was -4.35 (inactive); in test [5] it was 1.16 (inactive); in test [6] it was 0.893 (inactive).
Take `O=C1NC(=O)C2C1C=CC(C(O)c1ccc(I)cc1)N2Nc1ccccn1` (configuration not stated): the composite z-score in test [1] is 0.932 (inactive); in test [2], 0.457. Further, the z-score was 1.04 in test [3], -1.85 (inactive) in test [4], 0.955 (inactive) in test [5] and 0.534 (inactive) in test [6].
